# Screening data from PubChem BioAssay.
# Rab9 promoter act: activators of Rab9 promoter. 320,000 compounds, 2.8% hits. Potency, µM (doses to about 9.22 µM), without a hit: top-dose activation, negative = inhibition, hits mostly activators. Huh7 Rab9 promoter-luciferase reporter, luminescence, 24 h; note: % of control where 0% means no effect; nearly all actives have a fitted effect of over 60% in size
#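 Using Huh7 cells stably transfected with Rab9 promoter–luciferase, compounds were incubated 24 h at 37 °C, 5% CO2; luciferase luminescence was read 10 min after reagent addition.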
# FLuc counter: counter-screen for miR-21 project: firefly luciferase inhibitors or activators; Potency, µM (highest dose often 57.5 µM), inactives show at the top dose activity change, negative = inhibition, usual class: inhibitors; purified FLuc, Km substrates, luminescence inhibition; P08659; 360,000 compounds, 6.9% hits;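 note: plate controls were vehicle for no effect and reference inhibitor for full effect; nearly all actives have a fitted effect of over 55% in size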
# Target sequence (P08659 whole entry, looked up): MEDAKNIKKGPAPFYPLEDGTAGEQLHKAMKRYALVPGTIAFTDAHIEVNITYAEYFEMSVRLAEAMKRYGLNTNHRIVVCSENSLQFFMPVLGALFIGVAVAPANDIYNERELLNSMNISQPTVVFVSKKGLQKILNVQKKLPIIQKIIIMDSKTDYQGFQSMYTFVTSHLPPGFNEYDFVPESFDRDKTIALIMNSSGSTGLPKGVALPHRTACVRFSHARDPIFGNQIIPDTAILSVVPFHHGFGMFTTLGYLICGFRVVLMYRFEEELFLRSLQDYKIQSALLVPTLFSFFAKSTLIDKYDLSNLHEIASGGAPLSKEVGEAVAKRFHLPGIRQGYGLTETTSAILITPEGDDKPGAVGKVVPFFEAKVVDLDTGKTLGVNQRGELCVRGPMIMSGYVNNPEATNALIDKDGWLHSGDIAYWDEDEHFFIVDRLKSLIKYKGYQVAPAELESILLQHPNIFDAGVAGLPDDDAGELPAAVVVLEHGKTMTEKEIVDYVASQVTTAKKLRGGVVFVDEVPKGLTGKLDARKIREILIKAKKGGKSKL
#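 Biochemical qHTS of compounds, final roughly 60 µM downward over six points, against 10 nM purified firefly luciferase using Km concentrations of substrates (10 uM D-luciferin, 10 uM ATP) in Tris acetate pH 7.5 buffer; luminescence output.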
# ELG1 DNA repair: inhibitors of ELG1-dependent DNA repair in HEK293T cells | HEK293T ELG1-luciferase reporter, luminescence, 16 h; DNA damage induced by 5-fluorouridine | Potency, µM (highest dose often 46.1 µM), for inactives: at the top dose activity change, negative = inhibition, actives largely listed as inhibitors | 330,000 compounds, 2.3% hits; note: % is set by controls: 0 for no effect and ±100 for the full control effect; nearly all actives have a fitted effect of over 55% in size
#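 Step one: seed 2,000 cells per well. Step two: pin-transfer compound or DMSO alongside 5-fluorouridine. Step three: incubate 16 hr, 37 °C, 5% CO2. Step four: add ONE-Glo, wait 30 min, read luminescence.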
# ELG1 genotoxic: inducers of genotoxicity in HEK293T ELG1-luciferase cells; AID 504466; Potency, µM (doses to about 46 µM), inactives show at the highest dose activity change, positive = activation, actives largely listed as activators; 330,000 compounds, 1.3% hits; HEK293T ELG1-luciferase reporter, luminescence, 16 h; note: % of control where 0% means no effect; nearly all actives have a fitted effect of over 60% in size
#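 Luminescence read-out: rising ELG1-luciferase signal, reflecting elevated ELG1 protein under genetic stress, flags genotoxic compounds. Cells were treated for 16 hr at 37 °C before ONE-Glo detection.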
# SMN2 splice enh: enhancers of SMN2 splice variant expression. HEK293 SMN2-luciferase splicing reporter, luminescence, 30-36 h. Potency, µM (series often up to 46.1 µM), without a hit: top-dose activity change, positive = activation, actives largely listed as activators. 210,000 compounds, 2.8% hits. AID 1458; note: % of control where 0% means no effect; nearly all actives have a fitted effect of over 55% in size
#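 HEK293 cells carry an SMN2 minigene-luciferase reporter in which exon 7 inclusion puts luciferase in frame. Cells were seeded at 2000 cells/well, attached for 10-12 hours, then exposed to compounds for 30-36 hours at 37C before ONE-Glo luminescence.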
# NPC1 prom act: activators of NPC1 promoter; Potency, µM (doses to about 9.22 µM), for the others: at the highest dose activation, most hits filed as activators; Huh7 NPC1 promoter luciferase reporter, 24 h; AID 485313; 320,000 compounds, 2.4% hits; note: % of control where 0% means no effect; nearly all actives have a fitted effect of over 60% in size
#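 Cells: Huh7 expressing luciferase under the NPC1 promoter, 1500/well. Seeded 2 h, compound added, incubated 24 h at 37 °C. Luciferase reagent, 10 min ambient, then luminescence.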
# Active calls of the source: *; ? = inconclusive; . = no result given; ! = a repeat was not active; [ ] = another dose, or the depositor's remark. Shown are actives, neighbours in structure and some others; about 9.4% of the full set was active somewhere. Calls come from the whole dose curve; as a rule, active = well fitted curve in the direction sought with a large enough effect; inconclusive = small, poorly fitted or top-dose-only effect, or another doubt; inactive = no such curve, though single readings can be large; an effect the other way counts as inactive or inconclusive. Potency is the fitted concentration of half-maximal effect.
SMILES,Rab9 promoter act,FLuc counter,ELG1 DNA repair,ELG1 genotoxic,SMN2 splice enh,NPC1 prom act
Cc1ccc(S(=O)(=O)NN/C(=N/S(=O)(=O)c2ccccc2)c2ccccc2)cc1,15%,?,1%,0%,4%,0%
CCC(=O)N1CCc2cc(Br)cc(S(=O)(=O)N3CCN(c4ccc(C)cc4)C(C)C3)c21 (configuration not stated),.,3%,.,.,9%,.
COc1cc(Cl)c(C)cc1NC(=O)Cn1ncc2c3ccccc3n(Cc3ccccc3)c2c1=O,.,-2%,.,.,10%,.
CC(=O)N1CCc2cc(S(=O)(=O)NCCC(=O)N3CCc4ccccc4C3)ccc21,-2%,4%,23µM*,-4%,-31%,-2%
CCOC(=O)C1CCN(C(=O)COC(=O)/C=C/c2ccccc2)CC1,.,.,?,-2%,.,.
Cc1cc(C)nc(Nc2nc3ccccc3s2)n1,?,?,?,?,3.2µM*,?
Cc1ncoc1C(=O)Nc1ccccc1-c1ccccc1,-6%,0%,-2%,2%,2%,-4%
CSc1ccccc1NC(=O)c1noc2c1CCC2,24%,?,?,15µM*,-5%,5%
COc1cc(-n2c(N)c(C(=O)NCc3ccco3)c3nc4ccccc4nc32)cc(OC)c1OC,-6%,-1%,-8%,10%,-28%,-5%
O=C(c1ccco1)N1CCC2(CC1)CN(c1ccccc1)C2,.,.,.,.,-37%,.
COc1ccc(CCN(C)Cc2ccc(OC)c(OCc3ccccc3)c2)cc1OC,-6%,4%,-25%,0%,-2%,3%
O=C(/C=C/c1ccc2c(c1)OCO2)N1CCCCC1,1.6µM*,12µM*,?,?,.,3.5µM*
CC(C)Cc1nnc(NC(=O)c2cc3c(s2)CCC3)s1,3.2µM*,?,?,17%,.,3.5µM*
COc1cc(NC(=O)c2noc3c2CC(C(C)(C)C)CC3)cc(OC)c1OC (configuration not stated),.,3%,.,.,3%,.
Cc1cc([N+](=O)[O-])ccc1NC(=O)c1csc(C)c1C,2µM*,3.8µM*,?,4.1µM*,.,1.4µM*
c1ccc(-c2cn3c(n2)CCC3)cc1,0%,-5%,?,16%,1%,0%
COC(=O)c1ccc(-c2nc3cc(Cl)c(N)cc3s2)cc1,0.89µM*,0.076µM*,?,?,1.4µM*,0.71µM*
CC(C)CSC1=NSC2=NC(=O)/C(=C\c3coc4ccccc4c3=O)C(=N)N12,-1%,17µM*,-1%,0%,21%,1%
O=C(NCc1nc(-c2ccccc2)no1)c1ccco1,.,-8%,.,.,2%,.
Clc1ccc2c(c1)C1OCCC1C(c1ccco1)N2 (configuration not stated),4.5µM*,?,?,?,13µM*,?
O=C(NC1CCCCC1)c1cc(-c2ccco2)on1,1.6µM*,6µM*,?,?,.,2.5µM*
Cc1ccc(-n2nc3ccc(N)cc3n2)cc1C,0.5µM*,0.48µM*,?,0.92µM*,.,1.6µM*
CC(C)(C)c1ccc(C2Sc3ccccc3NC3=C2C(=O)c2ccccc23)cc1 (configuration not stated),.,4%,.,.,1%,.
O=C(Nc1cccc(-c2nc3ccccc3[nH]2)c1)c1ccccn1,16%,13µM*,-10%,-19%,.,14%
COc1ccc(/C=N/Nc2nccnc2Cl)cc1,0.45µM*,2.7µM*,?,1.5µM*,14µM*,1.3µM*
SMILES,Rab9 promoter act,FLuc counter,ELG1 DNA repair,ELG1 genotoxic,SMN2 splice enh,NPC1 prom act
Cc1ccc(-c2nc3[nH]c(=O)cc(NC(=O)C(C)C)n3n2)cc1,-6%,-2%,-7%,0%,.,1%
CS(=O)(=O)c1ccc2nc(NC(=O)c3cccc(Cl)c3)sc2c1,1%[1.84 µM],?,9%,12%,.,17%
O=C(Nc1ccc(C(=O)Oc2ccccc2)c(O)c1)c1ccco1,2.2µM*,7.6µM*,?,?,?,?
CCOC(=O)c1sc(NC(=O)c2cccnc2)c(C#N)c1C,13%,12µM*,18µM*,1%,-18%,15%
CCOc1cccc(C(=O)N(Cc2ccc(C)o2)C2CCS(=O)(=O)C2)c1 (configuration not stated),.,-2%,.,.,-4%,.
Cc1ccc(NC(=O)C(C)[n+]2ccccc2)cc1[N+](=O)[O-] (configuration not stated),-4%,3%,-1%,1%,28µM*,-1%
CCN(CC)CCCNC(=O)CCCn1ncn2c(cc3occc32)c1=O,.,-2%,.,.,-3%,.
CC[C@H](C)C(=O)O[C@H]1C[C@@H](C)C=C2C=C[C@H](C)[C@H](CC[C@@H]3C[C@@H](O)CC(=O)O3)[C@H]21,0%,4%,9%,-1%,16µM*!,3%
Cc1cccc(CSCCNC(=O)CCSc2ccccc2)c1,-10%,-19%,-1%,2%,-21%,-3%
O=C(Cn1cc(C(F)(F)F)ccc1=O)N/N=C/c1ccccc1O,-11%,-10%,18µM*,12%,.,1%
O=C(NCC(c1ccc2c(c1)OCO2)N1CCOCC1)C(=O)Nc1ccc(Cl)cc1 (configuration not stated),.,-1%,.,.,.,.
CCOc1ccccc1C(=O)Nc1nc2c(s1)CC(C)CC2 (configuration not stated),.,2.7µM*,.,.,.,.
COc1ccc2nc(/N=C\N(C)C)sc2c1,?,24µM*,?,16%,39%,24%
O=C(O)CSc1cc(C(=O)c2cc(F)ccc2O)cn2c(=O)c3c(-c4ccccc4)csc3nc12,-3%,27µM*,-4%,-6%,.,0%
COc1ccc(-c2cc3c(=O)n(CC(=O)NCc4ccccc4OC)ncn3n2)cc1,12%,-2%,?,14%,.,-2%
O=C(Nc1ccc2c(c1)OCCO2)c1cccc(Cl)c1,2µM*,3µM*,?,?,.,3.2µM*
Oc1ccc(-c2nc3cnccn3c2Nc2ccc3c(c2)OCCO3)cc1,-9%,-1%,?,16%,15%,9%
NC(=O)c1ccc(NC(=O)COC(=O)CNC(=O)c2sc3ccccc3c2Cl)cc1,-9%,6.7µM*,18%,1%,.,-2%
O=C(Nc1ccn(Cc2ccccc2F)n1)c1ccc(COc2cccc(Br)c2)cc1,1.8µM*,6.7µM*,?,?,?,1.6µM*
CC(C)COc1ccc(C(=O)Nc2cccc(-c3nc4ccccc4[nH]3)c2)cc1,.,?,.,.,-15%,.
Cc1ccccc1Nc1cc(C(=O)NC2CCC(C)CC2)c2ccccc2n1 (configuration not stated),.,4%,.,.,15%,.
Cc1nn(-c2ccccc2)c(N)c1Sc1cccc([N+](=O)[O-])c1,-5%,-2%,-9%,-1%,-32%,-2%
